In PubChem BioAssay (EPA / NIEHS):
Records with an inconclusive call do not appear. Calls of active or inactive are those of the source. Rule for the calls: active = hit-call score of the fitted dose curve at least 0.9, where 1 is the maximum; inconclusive = response in the unintended direction; inactive = score below 0.9.

Columns and labels:
[1] = TOX21_p53_BLA_p2_viability: Viability Assessment in the Tox21 HCT-116 p53 Agonism Beta-lactamase Assay, Phase 2 (AID 2283591);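 note: compound exposure lasted 16 h at 37 °C; actives lower the ATP signal meaning cytotoxicity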
In short: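 HCT-116 p53-bla cells (4000/well) rested 5 h at 37C, then received compounds in DMSO (217-fold dilution) for 16 h at 37C, 5% CO2. After the CCF4 read, CellTiter-Glo was added; ATP luminescence was read after 30 min at room temperature.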

[2] = molecular target: Cellular tumor antigen p53 (Homo sapiens) (UniProt P04637); test: TOX21_p53_BLA_p2_ratio: Tox21 HCT-116 p53 Agonism Beta-lactamase Assay, Ratio, Phase 2 (AID 2283592)
In short: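 In this cell-based reporter format, HCT116 cells were dosed with chemicals delivered from DMSO by 217-fold dilution and incubated 16 h at 37C. Emission at 460 and 530 nm after 2 h CCF4-AM loading provided the ratio, fitted upward versus DMSO.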

[3] = TOX21_p53_BLA_p3_viability: Viability Assessment in the Tox21 HCT-116 p53 Agonism Beta-lactamase Assay, Phase 3 (AID 2283593);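 note: cells exposed to compound for 16 h before reading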
In short: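 HCT-116 cells (4000/well) rested 5 h at 37C, then got DMSO compounds by pin tool (217-fold dilution) for 16 h at 37C, 5% CO2. After the bla read, CellTiter-Glo was added and luminescence read at 30 min, room temperature.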

[4] = molecular target: Cellular tumor antigen p53 (Homo sapiens) (UniProt P04637); test: TOX21_p53_BLA_p3_ratio: Tox21 HCT-116 p53 Agonism Beta-lactamase Assay, Ratio, Phase 3 (AID 2283596)
In short: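 HCT116 p53-bla cells (4000/well) given compound in DMSO (217-fold dilution) after 5 h, incubated 16 h at 37C. CCF4-AM substrate 2 h at room temperature; 460/530 nm emission ratio, gain fitted against DMSO.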

[5] = molecular target: Cellular tumor antigen p53 (Homo sapiens) (UniProt P04637); test: TOX21_p53_BLA_p5_ratio: Tox21 HCT-116 p53 Agonism Beta-lactamase Assay, Ratio, Phase 5 (AID 2283599)
In short: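 HCT-116 cells carrying a p53-inducible beta-lactamase reporter were seeded at 4000 cells/well and dosed after 5 h with compound in DMSO (217-fold dilution). After 16 h at 37C, CCF4-AM substrate was added for 2 h, and the 460/530 nm emission ratio was scored as gain-of-signal versus DMSO.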

[6] = TOX21_p53_BLA_p5_viability: Viability Assessment in the Tox21 HCT-116 p53 Agonism Beta-lactamase Assay, Phase 5 (AID 2283600)
In short: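 Compounds, pinned from DMSO at 217-fold dilution, were left on the cells for 16 h. The viability endpoint was ATP content measured by CellTiter-Glo luminescence, where falling signal reflects cytotoxicity.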

[7] = molecular target: Cellular tumor antigen p53 (Homo sapiens) (UniProt P04637); test: TOX21_p53_BLA_p4_ratio: Tox21 HCT-116 p53 Agonism Beta-lactamase Assay, Ratio, Phase 4 (AID 2283601)
In short: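 HCT116 cells carrying an inducible beta-lactamase reporter were plated at 4000 cells/well, rested 5 h, then exposed to compounds in DMSO (217-fold dilution) for 16 h at 37C. CCF4-AM substrate was loaded 2 h at room temperature; 460/530 nm emission ratio scored gain-of-signal versus DMSO.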

Sequence of Cellular tumor antigen p53 (Homo sapiens) (P04637 whole entry, looked up): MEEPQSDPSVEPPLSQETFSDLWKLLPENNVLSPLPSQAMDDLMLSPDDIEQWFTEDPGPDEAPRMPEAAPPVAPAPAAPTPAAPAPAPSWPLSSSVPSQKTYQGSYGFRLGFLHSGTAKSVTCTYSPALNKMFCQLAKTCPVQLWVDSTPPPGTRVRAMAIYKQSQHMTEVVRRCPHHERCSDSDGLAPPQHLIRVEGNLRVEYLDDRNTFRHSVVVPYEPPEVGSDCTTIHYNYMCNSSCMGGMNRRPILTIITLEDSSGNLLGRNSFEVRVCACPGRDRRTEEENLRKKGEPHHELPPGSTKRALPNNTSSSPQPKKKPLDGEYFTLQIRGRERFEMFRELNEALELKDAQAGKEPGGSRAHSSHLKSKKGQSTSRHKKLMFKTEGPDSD

SMILES	outcome [1]	outcome [2]	outcome [3]	outcome [4]	outcome [5]	outcome [6]	outcome [7]	AC50 [1]	AC50 [2]	AC50 [3]	AC50 [4]	AC50 [5]
CCN[C@@H]1C[C@H](N)[C@@H](OC2OC(CN)=CCC2N)[C@H](O)[C@H]1O[C@H]1OC[C@](C)(O)[C@H](NC)[C@H]1O (stereo partly specified)	inactive	inactive	inactive	inactive	inactive	inactive	inactive					
Cc1ncc([N+](=O)[O-])n1CC(C)O (stereo unspecified)	inactive	inactive	inactive	inactive	inactive	inactive	inactive					
Cc1occc1SSc1ccoc1C	inactive	inactive	inactive	inactive	inactive	inactive						
C=C(C)c1ccccc1	inactive	inactive	inactive	inactive	inactive	inactive	inactive					
O=C(CCBr)N1CCN(C(=O)CCBr)CC1	inactive	inactive	inactive	inactive	inactive	inactive	inactive					
O=C1Nc2ccccc2C1=O	inactive	inactive	inactive	inactive	inactive	inactive						
CN1CC(O)c2cc(N=NC(N)=O)c(O)cc21 (stereo unspecified)	inactive	inactive	inactive	inactive	inactive	inactive						
CC1CN(c2ccccc2)NC1=O (stereo unspecified)	inactive	inactive	inactive	inactive	inactive	inactive	inactive					
CCn1cc(C(=O)O)c(=O)c2cnc(N3CCCC3)nc21	inactive	inactive	inactive	inactive	inactive	inactive						
CCOC(=O)C1=C(C)NC(C)=C(C(=O)OCC)C1c1ccccc1/C=C/C(=O)OC(C)(C)C						inactive	inactive	35.4 µM (active)	38.6 µM (active)	43 µM (active)	39.5 µM (active)	26.5 µM (active)
C[N+](C)(C)CC(O)CC(=O)[O-] (stereo unspecified)	inactive	inactive	inactive	inactive	inactive	inactive	inactive					
C[C@@H](O)[C@H]1C(=O)N2C(C(=O)[O-])=C(SC3Cn4cnc[n+]4C3)[C@H](C)[C@H]12 (stereo partly specified)	inactive	inactive	inactive	inactive	inactive	inactive						
NC[C@@H]1CC[C@@H](N)[C@@H](O[C@H]2[C@H](O)[C@@H](O[C@H]3O[C@H](CO)[C@@H](O)[C@H](N)[C@H]3O)[C@H](N)C[C@@H]2N)O1	inactive	inactive	inactive	inactive	inactive	inactive	inactive					
C=CC(=O)CCCCC	inactive	inactive	inactive	inactive	inactive	inactive	inactive					
COC(=O)[C@@H](N)CS	inactive	inactive	inactive	inactive	inactive	inactive	inactive					
O=C1C(O)=C(O)C(=O)C(O)=C1O	inactive	inactive	inactive	inactive	inactive	inactive						
CC(C)C[P+](C)(CC(C)C)CC(C)C	inactive	inactive	inactive	inactive	inactive	inactive	inactive					
O=C=Nc1cccc(C(F)(F)F)c1	inactive		inactive	inactive	inactive		inactive		86.2 µM (active)			
Cc1ccc([N+](=O)[O-])c(N)c1	inactive	inactive	inactive	inactive	inactive		inactive					
CCCCC(C)C(=O)O (stereo unspecified)	inactive	inactive	inactive	inactive	inactive		inactive					
CC(C)(C)OC(=O)c1ccccc1C(=O)O	inactive	inactive	inactive	inactive	inactive	inactive	inactive					
CN1CCN(c2c(F)cc3c(=O)c(C(=O)O)cn(CCF)c3c2F)CC1	inactive	inactive	inactive	inactive	inactive		inactive					
C=C1[C@@H]2CC[C@@H](C2)C1(C)C	inactive	inactive	inactive	inactive	inactive		inactive					
Cc1cc(O)c2ccccc2c1O	inactive	inactive	inactive	inactive	inactive		inactive					
